Bioassay records as filed in PubChem.
Only a selection was taken, and hits are over-represented in it overall.
Tgondii IFNg – inhibitors of Toxoplasma gondii growth with IFN-gamma. 69,000 tested, 3.8% active. Toxoplasma gondii growth in IFN-gamma-treated host cells; active compounds read low. activity change, negative = inhibition, % (test concentration not listed). AID 1259416; in the data active means activity change below about -70%, passing the limit was not always enough;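 further: host cells are HeLa cells infected with Toxoplasma gondii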
The depositor's hits bear a star; i = inactive; ! = not active in a repeat.

SMILES	Tgondii IFNg
Cc1cccc(NC(=O)N2CCN(Cc3nc(-c4cccc(Cl)c4)oc3C)CC2)c1C	1
O=C1NCC2(CCN(CC3(O)CCCN(Cc4ccc(F)cc4)C3=O)CC2)O1 (configuration not stated)	-2
O=C(NC1CCOCC1)c1ccc(-c2cc(-c3cn[nH]c3-c3ccccn3)ccn2)cc1	-37
Fc1ccc(CNC(=S)NC(Cc2ccccc2)c2ccccc2)cc1 (configuration not stated)	-94*
COc1ccc2[nH]cc(CCNc3ccc(S(=O)(=O)C4CCCCC4)nn3)c2c1	45
Cc1cc(C)n2nc(C(=O)Nc3ccc(Cl)cc3)cc2n1	i
CC(c1ccccn1)N(C)C(=O)Cn1cc(C(F)(F)F)ccc1=O (configuration not stated)	9
O=C(NCCc1ccccn1)Nc1nnc(-c2ccc(F)cc2)s1	-5
C=CCN1C(=O)CCCC12CCCN(C(=O)c1ccc3ccccc3n1)C2 (configuration not stated)	-38
Cc1ccsc1[C@@H]1CCN(C(=O)c2cccc(=O)[nH]2)C[C@H]1O	1
COc1ccc(Oc2ccc(C(=O)NCCc3ccccn3)cc2)cc1	-54
COCc1ccc(C(=O)N2CCc3ncc(-c4ccc(OC)c(OC)c4)cc3C2)cc1	-15
C[C@@H]1CN([C@H](C)CO)C(=O)CCCn2nncc2CO[C@@H]1CN(C)Cc1cccc2c1OCCCO2	-58
COc1ccc(-n2c(=O)c(C(=O)NC3CCCC3)c(O)c3cccnc32)cc1	29
Cc1nn(C(=O)c2ccccc2)c2c1C(=O)CC(C)(C)C2	-30
O=C(c1ccccc1)N1CCC(N2CC[C@@H](c3ccc(F)cc3)[C@H](O)C2)CC1	-7
O=C(c1cc2cccnc2n(Cc2ccccc2F)c1=O)N1CCN(c2ccc(F)cc2)CC1	-83*
CC(C)CN1C(=O)C2(CC2C(=O)NC2CCC2)c2ccccc21 (configuration not stated)	101
O=C(C1CC2(CCNCC2)CN1)N1CCOc2ccc(Cl)cc2C1 (configuration not stated)	81
Cc1c(C(=O)NCc2snnc2C(C)C)cnn1-c1ccccn1	-26
COC1CCC(N(C(=O)C2CCC(C)CC2)c2cc(C3=CCCCC3)sc2C(=O)O)CC1 (configuration not stated)	2
C[C@H]1CN([C@@H](C)CO)C(=O)CCCn2nncc2CO[C@@H]1CN(C)C(=O)c1ccc(N2CCN(C)CC2)cc1	177
CCc1ccc(Nc2nc(-c3nnc(-c4ccc(OC)cc4)o3)nc3ccccc23)cc1	136
CN(C)C(=O)c1cc2c(s1)CCN2C(=O)C1CC1	60
Cc1cc(C)n(Cc2nc(-c3ccc(NC(=O)Cc4cccc(F)c4)cc3)oc2C)n1	-38
SMILES	Tgondii IFNg
C=CC(=O)Nc1cccc(Oc2nc(Nc3ccc(N4CCN(C)CC4)cc3OC)ncc2Cl)c1	-67
Cc1ccc(CN2CCOCC3(CCN(Cc4nccn4C)C3)C2)s1 (configuration not stated)	52
NC(=O)C1(N2CCCCC2)CCN(C(=O)CCN2CCCCO2)CC1	1
Cc1ccc(C2(O)CCN(c3nc(C(N)=O)cs3)CC2)nc1	1
CN(C)C(=O)CN1CCC2(CCCN2Cc2cnn(C)c2)CC1	-55
COc1cccc(CC2(CO)CCN(c3ccc(-c4nccn4C)nn3)CC2)c1	60
C[C@@H](Oc1ccc2[nH]nc(/C=C/c3cnn(CCO)c3)c2c1)c1c(Cl)cncc1Cl	-75*
O=S1(=O)CCN(Cc2ccc(NS(=O)(=O)c3ccc(Cl)cc3)cc2)CC1	-92*
CCc1ccccc1S(=O)(=O)N1CCc2nc(-c3ccccc3)sc2C1	-68
Cc1csc(C(Cc2ccsc2)NC(=O)c2cc3c([nH]c2=O)CCC3)n1 (configuration not stated)	-19
Cc1ccccc1-c1cccc(CN2CCOCC(CN(C)C)C2)c1 (configuration not stated)	-14
Cn1nc(C2CCN(C(=O)[C@H]3C[C@@H]4C=C[C@H]3C4)CC2)n(-c2ccccc2)c1=O	-6
C=CCN1CC[C@@]2(CN(C(=O)[C@H]3CCCO3)C[C@H]2c2ccccc2)C1=O	-37
CCCCCCCc1nc2c(=O)[nH]c3ccccc3c2o1	0
COc1ccccc1CC(=O)N1CCC2(CC1)CNC(=O)C2	4
CC1(C)COC(c2sccc2C(=O)N(C(=O)NC2CCCCC2)C2CCCCC2)=N1	-11
CN(C)c1ccc(-c2nc(-c3ccccc3)nc(-c3ccccc3)n2)cc1	35
S=c1[nH]cc(-c2ccc(Cl)cc2)n1C1CCCC1	-22
COCCN(C)c1nc(C2CCN(C(=O)COC)CC2)cc2c1ncn2C	8
O=C(CCCOc1ccc(Cl)cc1Cl)NCc1ccccn1	13
COc1ccc2[nH]c3c(c2c1)CCNC3C1CC=C(C)CC1 (configuration not stated)	-84*
O=C(C[C@H]1CC[C@H]2[C@@H](COC[C@@H](O)CN2C(=O)Nc2ccccc2)O1)NCc1ccccc1F	1
Cc1cc(C(=O)N2CCCC(c3ccc(Cc4ccc(Cl)cc4)cn3)C2)nc(N(C)C)n1 (configuration not stated)	-90*
CN(C)CCCn1ccnc1-c1ccc(N(C)C)nc1	4
COC(C(=O)N1N=C(c2c(-c3ccccc3)c3cc(Cl)ccc3[nH]c2=O)CC1c1ccccc1)c1ccccc1 (configuration not stated)	-102*
SMILES	Tgondii IFNg
CCCNC(=O)N1CCc2nc(-c3ccc(C)cc3)sc2C1	6
CN(C)CCNC(=O)c1cc(-c2ccn(-c3ccccc3)n2)n2ccccc12	-106*
NC1CCN(C(=O)c2cccc3ccnn23)CC1	-46
Cc1c(CN(C)c2ccc(-c3nccn3C)nn2)[nH]c2ccccc12	-96*
S=C(NCc1csc2ccccc12)c1ccccc1	-78*
CCOC(=O)c1cc(C)nc2c1c(=O)n(Cc1nc(-c3ccc(Cl)cc3)oc1C)c(=O)n2C	-15
Cc1ccc(Sc2cccc3nc(N)nc(N)c23)cc1	-108*
CC12CC(c3cc(Br)cc(Br)c3O1)C(C(=O)c1ccccc1)C(=O)N2 (configuration not stated)	-1
Cc1ccc2c(c1)c1cccc3c1n2CCN3CCC#N	-103*
Cc1ccccc1-c1nc(Cn2c(=O)cc(C(=O)N3CCCCC3)c3ccccc32)c(C)o1	4
OC(CNCCNc1ncccc1C(F)(F)F)Cn1ccc2ccccc21 (configuration not stated)	-82*
O=C(NC1CCC1)[C@H]1C[C@@H]2CN(S(=O)(=O)c3ccccc3)C[C@H]1O2	1
CC1CCN(S(=O)(=O)c2ccc3c(c2)CCC(=O)N3CC(=O)N(Cc2ccccc2)C(C)C)CC1	-81*
CCOc1ccc(C(=O)C(C)=O)c(OCC)c1	34
CCc1nc(CN(C)C(=O)c2ccc(-c3ccccc3Cl)o2)no1	66
CNCCC(Oc1ccc(C(F)(F)F)cc1)c1ccccc1 (configuration not stated)	-86*!
COc1ccc(-c2nc(Cn3nnc(C(=O)Nc4ccc(OC)c(Cl)c4)c3C)c(C)o2)c(OC)c1	132
COc1ccc(NC(=O)N(C)C[C@@H]2Oc3c(NS(=O)(=O)c4c(C)noc4C)cccc3C(=O)N([C@@H](C)CO)C[C@@H]2C)cc1	-48
CCn1c(C2CCN(C(=O)NC(C)(C)CC(C)(C)C)CC2)nn(C)c1=O	44
COc1cc(F)ccc1-c1c(-c2ccccc2)ncn1[C@H]1CCCCNC1=O	-6
Cc1cc(C)n(CCCC(=O)O)c(=O)n1	71
O=C(Nc1ccccc1OCCCc1ccccc1)c1ccccn1	5
CCc1csc(-c2ccc(S(=O)(=O)NCCN3CCC(C)CC3)s2)n1	-48
CCn1ncnc1C(C)NC(=O)c1csc2nc(-c3ccccc3F)cn12 (configuration not stated)	1
